# DT40 TDP1 no CPT: qHTS for Inhibitors of human tyrosyl-DNA phosphodiesterase 1 (TDP1): qHTS in cells in absence of CPT | DT40 Tdp1-/- hTDP1 cells, no CPT, ATP luminescence, 48 h | Potency, µM (top dose mostly 46.2 µM), for inactives: at the top dose activity change, negative = growth inhibition, most hits filed as inhibitors | actives 15% (n = 420,000) | AID 686978, 2013; further: nearly all actives have a fitted effect of over 55% in size
#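 Readout: luminescence from CellTiter-Glo after 30 min in the dark at RT. Cells: DT40 Tdp1-/- with stable hTDP1, 400/well. Exposure: compounds alone, ≥48 hr, 37 °C.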
# TDP1 block: qHTS Assay for Inhibitors of Tyrosyl-DNA Phosphodiesterase (TDP1) | recombinant TDP1, AlphaScreen DNA substrate cleavage | actives 0.28% (n = 350,000) | Potency, µM (titrated, usually from 130 µM), without a hit: at the highest dose activity change, negative = inhibition, usual class: inhibitors; further: nearly all actives have a fitted effect of over 40% in size
#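 Compounds were preincubated with Tdp1 (1 nM final) for 15 min at room temperature before substrate (15 nM final) started a 5 min reaction; beads (10 ug/ml final) were then added for 10 min before AlphaScreen detection.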
# TDP1 cell CPT: qHTS for Inhibitors of human tyrosyl-DNA phosphodiesterase 1 (TDP1): qHTS in cells in presence of CPT | chicken DT40 Tdp1-/-;hTDP1 cells + 20 nM CPT, ATP luminescence, 48 h | Potency, µM (top dose mostly 46.2 µM), for the others: at the top dose activity change, negative = growth inhibition, hits mostly inhibitors | actives 12% (n = 420,000) | AID 686979, 2013; further: nearly all actives have a fitted effect of over 55% in size
#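 Cell growth measured by CellTiter-Glo luminescence after a minimum 48 h, 37 C compound exposure with 20 nM CPT in Tdp1-knockout DT40 cells stably expressing hTDP1, seeded 400/well; qHTS titration format.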
# VDR inh: Inhibitors of the vitamin D receptor (VDR): qHTS; VDR-SRC2-3 peptide fluorescence polarization, 2 h; Potency, µM, inactives show max response, negative = inhibition, most hits filed as inhibitors; Vitamin D3 receptor (Homo sapiens), P11473; actives 0.93% (n = 400,000)
#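 Inhibition of the VDR/SRC2-3 peptide interaction is quantified by fluorescence polarization. Compounds (23 nl, pintool) incubate with the reagents for 2 hours at ambient room temperature.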
# PLK1 PBD block: qHTS for Inhibitors of PLK1-PDB (polo-like kinase 1 - polo-box domain): Primary Screen. Serine/threonine-protein kinase PLK1 (Homo sapiens), P53350. Plk1 PBD binding of FITC phosphopeptide, fluorescence polarization. Potency, µM, for the others: max response, negative = inhibition, most hits filed as inhibitors. actives 2.8% (n = 360,000); further: series mostly up to about 57 µM; nearly all actives have a fitted effect of over 65% in size
# Target sequence (P53350 whole entry, looked up, the tested form may be a part): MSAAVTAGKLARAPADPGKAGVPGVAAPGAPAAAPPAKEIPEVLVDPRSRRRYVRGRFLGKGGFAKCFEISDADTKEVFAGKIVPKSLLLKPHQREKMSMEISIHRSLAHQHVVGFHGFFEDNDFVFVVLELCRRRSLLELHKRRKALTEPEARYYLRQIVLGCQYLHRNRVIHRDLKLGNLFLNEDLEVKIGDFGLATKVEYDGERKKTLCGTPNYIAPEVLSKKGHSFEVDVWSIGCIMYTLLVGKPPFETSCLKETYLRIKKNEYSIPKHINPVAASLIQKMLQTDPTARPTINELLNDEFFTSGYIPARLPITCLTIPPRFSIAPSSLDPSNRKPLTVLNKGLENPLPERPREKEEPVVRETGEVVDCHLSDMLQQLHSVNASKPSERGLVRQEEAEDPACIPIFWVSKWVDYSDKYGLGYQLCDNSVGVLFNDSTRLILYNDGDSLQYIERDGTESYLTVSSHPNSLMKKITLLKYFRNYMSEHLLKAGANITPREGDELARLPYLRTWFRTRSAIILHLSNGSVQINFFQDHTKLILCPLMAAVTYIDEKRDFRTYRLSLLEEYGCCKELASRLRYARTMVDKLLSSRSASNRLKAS
# GCN5L2 inh: qHTS Assay for Inhibitors of GCN5L2. Potency, µM (titrated, usually from 58.9 µM), without a hit: at the top dose activity change, negative = inhibition, hits mostly inhibitors. GCN5L2 HAT assay, ThioGlo1 CoA-SH fluorescence. actives 0.21% (n = 390,000). AID 504327, 2011. Histone acetyltransferase KAT2A (Homo sapiens), Q92830
#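 Enzyme at 20nM final was mixed with library compounds for 15 min at room temperature. Peptide H3(1-25) at 75uM, acetyl-CoA at 70uM and ThioGlo1 at 50uM were then added. Plates were read immediately and after 20 min (Ex340nm/Em540nm).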
# The depositor's hits bear a star; ? = inconclusive; . = not tested or not shown; [ ] = dose if it differs, or a comment. Shown are actives, neighbours in structure and some others; about 18% of the full set was active somewhere. The call rests on the fitted dose curve; in most records, active means well fitted curve in the direction sought with a large enough effect; inconclusive means small, poorly fitted or top-dose-only effect, or another doubt; inactive means no such curve, though single readings can be large; an effect the other way counts as inactive or inconclusive. On the % scale 0 is the no-effect control and ±100 the full control effect; potency means the concentration at half of the fitted maximal effect.
SMILES,DT40 TDP1 no CPT,TDP1 block,TDP1 cell CPT,VDR inh,PLK1 PBD block,GCN5L2 inh
C/C(Cc1ccccc1)=N\NC(=O)CNC(=O)c1ccccc1Br,18%,1%,-30%,-4%,-6%,2%
CC(C)(C)c1ccc(/C=C/C(=O)Nc2ccc(S(N)(=O)=O)cc2)cc1,8.2µM*,.,6.5µM*,1%,.,-13%
CC(c1ccccn1)N(C)C(=O)c1ccc2nc(Cc3ccccc3F)oc2c1 (stereo not given),?,2%,-12%,-7%,-3%,2%
CCCCCCCCCCCCCC(=O)OC(C)C,-3%,4%,3%,4%,.,44%
O=C(Nc1cccc(-c2nnc(-c3ccccc3)o2)c1)c1ccco1,?,2%,-26%,-10%,-5%,-2%
O=C(CCc1c[nH]c2ccccc12)N[C@@H](Cc1c[nH]c2ccc(O)cc12)C(=O)O,1%,.,-5%,-5%,-3%,-3%
Oc1ccc2ccccc2c1C=Nc1ccccc1-c1nc2ccccc2[nH]1,16µM*,8%,?,-10%,?,4%
CCOc1cc(C(=O)N2CCC(CC3CC(c4ccccc4)=NO3)(C(=O)NCc3ccc(OC)cc3)CC2)cc(OCC)c1OCC (stereo not given),16µM*,.,?,10%,-6%,.
CCc1cc(C(=O)N(CCCOC)c2c(N)n(Cc3ccccc3)c(=O)[nH]c2=O)sc1C,-7%,.,-2%,-10%,-6%,-2%
NS(=O)(=O)c1ccc(CCNc2ccn3nc(-c4ccccc4)cc3n2)cc1,?,.,26µM*,.,-5%,.
Cc1cccc(OCCSc2nncn2C)c1,-23%,-1%,?,-12%,-7%,-1%
Brc1ccc(-c2csc(N/N=C/c3ccco3)n2)cc1,10µM*,5%,?,-5%,-2%,0%
COc1ccc(N(Cc2cc3cccc(C)c3[nH]c2=O)C(=O)c2cccc(Cl)c2)cc1,8.2µM*,2%,10µM*,-3%,.,-9%
CC(=O)c1ccc(N2CCN(C(=O)C3CCN(C(=O)Nc4ccccc4)CC3)CC2)cc1,?,1%,?,1%,-8%,-4%
COc1ccc(C)cc1NC(=O)Cn1c(=O)oc2cc(S(=O)(=O)N3CCCCCC3)ccc21,12µM*,5%,16µM*,15%,.,3%
CC1CCN(c2oc(/C=C/c3ccc(F)cc3)nc2C#N)CC1,15µM*,-7%,?,8%,.,-1%
Cc1ccc(NC(=S)N2CCCCC2CO)cc1C (stereo not given),-6%,.,0%,-9%,-9%,-15%
O=C(c1ccc(Cl)c(S(=O)(=O)NCc2ccco2)c1)N1CCN(c2ccccc2F)CC1,?,8%,?,-10%,27µM*,0%
CCn1cc(C(=O)NCCCOC)c(=O)c2cc(S(=O)(=O)N(C)C3CCCCC3)ccc21,?,5%,-31%,1%,-8%,-6%
C=CC[C@H](CC(=O)N(CCO)Cc1ccccc1)C(=O)N[C@H](C)COC(=O)[C@@H](CC=C)Cc1ccc(F)cc1,21µM*,1%,?,8%,-3%,-5%
S=c1c2c(nc3nc[nH]n13)CCC2,21µM*,7%,?,-24%,-20%,-4%
O=C(CCN1C(=O)C2CCCCC2C1=O)Nc1ccc(Br)cc1F (stereo not given),-25%,-11%,-19%,17%,-8%,-7%
O=S(=O)(c1ccc(Cl)cc1)N1CCc2ccccc21,15µM*,.,?,-7%,28%,-5%
CC(C)C(=O)NC(c1ccco1)c1ccc2cccnc2c1O (stereo not given),4.6µM*,12%,3.3µM*,5%,-5%,2%
COc1ccccc1NC(=O)c1cc(N)cc(C(=O)Nc2ccccc2OC)c1,?,.,23µM*,-10%,5%,.
SMILES,DT40 TDP1 no CPT,TDP1 block,TDP1 cell CPT,VDR inh,PLK1 PBD block,GCN5L2 inh
COc1ccc(NC(=O)CCCn2nc(C)c3sc4ccccc4c3c2=O)cc1,?,9%,?,9%,.,-20%
CC(=O)Nc1cccc(-c2ccnc3c2CC(C(=O)NCc2ccc(N(C)C)cc2)O3)c1 (stereo not given),18µM*,.,13µM*,.,-6%,.
COc1ccc(N(CC(O)Cn2c3ccccc3c3ccccc32)S(=O)(=O)c2ccccc2)cc1 (stereo not given),?,3%,?,-4%,-11%,-7%
O=C(COc1ccccc1/C=C1\SC(=S)NC1=O)Nc1ccc(F)cc1,10µM*,1%,?,2%,?,-22%
CCc1ccc(/C=C2\SC(N3CCCC3)=NC2=O)cc1,?,-4%,1%,-19%,-4%,-1%
Cc1ccc(-n2nc(C(=O)Nc3ccc(Br)cc3C)c(=O)n(C)c2=O)cc1,-15%,3%,-16%,-1%,.,-4%
CCCc1nc(SCC(=O)Nc2nc3c(s2)CCCC3)c2ccccc2n1,-1%,1%,?,-8%,-1%,-3%
CN(C)c1ccc(/C=C/c2cc(=O)[nH]c3ccccc23)cc1,-29%,.,-30%,.,.,.
C[C@H](CO)N1C[C@H](C)[C@@H](CN(C)C(=O)Nc2ccc(C(F)(F)F)cc2)Oc2c(NC(=O)c3ccncc3)cccc2C1=O,-26%,0%,15%,17%,-24%,-4%
CCN(CC(=O)Nc1c(F)cccc1F)C(=O)c1ccc(S(=O)(=O)N(CC)c2ccccc2)cc1,?,.,?,12%,2%,.
O=[N+]([O-])c1ccc2oc(C(O)c3cccc(Cl)c3)cc2c1 (stereo not given),12µM*,.,?,-1%,-5%,-3%
COc1ccc(C2NC(c3ccc4c(c3)OCO4)=CC(c3ccccc3O)N2)cc1OC (stereo not given),18µM*,5%,13µM*,-21%,.,.
CC(C)NC(=O)Cn1c(=O)nc(-c2ccccc2F)c2cc(Cl)ccc21,7.3µM*,-4%,-65%,1%,.,-4%
O=C1OCC2=C1C(c1ccccc1)CC(=O)N2c1ccccc1 (stereo not given),4%,1%,1%,-16%,-2%,-1%
COc1ccc(OCC(=O)Nc2cc3oc4ccccc4c3cc2OC)cc1,-29%,3%,9%,-29%,-1%,-1%
COc1cc(OC)cc(C(=O)NCC(=O)N2CC=C(c3ccccc3)CC2)c1,4.6µM*,.,3.3µM*,-11%,-2%,-4%
Cc1ccc(N2CCN(C(=O)C3CCN(S(=O)(=O)c4cccc5nsnc45)CC3)CC2C)cc1 (stereo not given),16µM*,.,?,-12%,-8%,.
COc1ccc(-c2cc(NC=O)c3ncc(-c4ccc(C(C)=O)cc4)n3c2)cn1,7.3µM*,.,5.2µM*,.,0%,.

# Screens as filed in PubChem.
